Assay [1] in a line: BSK_BT_PBMCCytotoxicity: PBMC Cytotoxicity Assessment in the BioMAP Diversity Plus: BT Assay (AID 2284225).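 Also: PBMC viability measured by Alamar Blue dye reduction fluorescence.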 To be noted: primary human B cells with PBMC. The gist of the method: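 Primary human co-culture of B cells and PBMC, pre-dosed 1 h then activated with SEB and TSST-1. Cytotoxicity is taken from Alamar Blue dye reduction, added for 6 h at the end of a 90 h incubation.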

Read-out in assay [2]: Secreted IgG (sIgG), gene 3500
The assay can be described thus: BSK_BT_sIgG: BioMAP Diversity Plus: BT Assay for Secreted IgG (sIgG) Biomarker Activity (AID 2284226). The following applies: primary human B cells with PBMC. The gist of the method: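 In this multiplexed co-culture system, ELISA quantifies sIgG 24 h post-treatment. Endpoint analysis uses positive fitting direction, DMSO negative control.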

Assay [3] can be described thus: BSK_BT_Bcell_Proliferation: Viability Assessment in the BioMAP Diversity Plus: BT Assay for B cell Proliferation (AID 2284227). The following applies: primary human B cells with PBMC. The gist of the method:
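Read-out is absorbance at 560 nm from sulforhodamine B staining of total protein, reflecting relative cell numbers in a human B cell and PBMC co-culture after 72 h of chemical exposure. Values were referenced to DMSO.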

Read-out in assay [4]: Interleukin 6 (IL6), IL6 (gene 3569)
As to the kind of experiment: BSK_BT_xIL6: BioMAP Diversity Plus: BT Assay for Interleukin 6 (IL6) Biomarker Activity (AID 2284228). To be noted: primary human B cells with PBMC. The method, boiled down: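 Chemical added to human B cell/PBMC co-culture → 24 h → supernatant IL-6 by Luminex xMAP → fit vs DMSO baseline, upward direction.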

Read-out in assay [5]: Tumor necrosis factor (Homo sapiens) (UniProt P01375)
As to the kind of experiment: BSK_BT_xTNFa: BioMAP Diversity Plus: BT Assay for Tumor necrosis factor alpha (TNF-alpha) Biomarker Activity (AID 2284230). The following applies: primary human B cells with PBMC. The gist of the method: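 Human primary co-culture of B cells and peripheral blood mononuclear cells; TNF-alpha in supernatant, 24 h post-dose, Luminex multiplex; DMSO = baseline.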

Read-out in assay [6]: Collagen I, COL1A1 (gene 1277)
As to the kind of experiment: BSK_MyoF_CollagenI: BioMAP Diversity Plus: MyoF Assay for Collagen I Biomarker Activity (AID 2284238). The following applies: primary human lung fibroblasts. The gist of the method:
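Multiplexed primary human lung fibroblast system; Collagen I measured by ELISA at 24 h post-dose. Increases are referenced to DMSO.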

Read-out in assay [7]: Collagen III, COL3A1 (gene 1281)
As to the kind of experiment: BSK_MyoF_CollagenIII: BioMAP Diversity Plus: MyoF Assay for Collagen III Biomarker Activity (AID 2284239). The following applies: primary human lung fibroblasts. The method, boiled down:
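Compounds are added to primary human lung fibroblasts and left for 24 hours. Collagen III is then quantified by ELISA. Analysis takes DMSO as baseline and fits increases in signal.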

Assay [8] can be described thus: CCTE_Mundy_HCI_hNP1_Casp3_7: CCTE's Caspase-Glo 3/7 Assay in human neuroprogenitor cells for Apoptosis, Mundy Lab (AID 2284240). The method, boiled down:
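Neuroepithelial-lineage stem cells from WA09 embryonic cells were treated with chemicals after 40–44 h of culture. Twenty-four hours later, caspase-3/7 activation was detected luminescently after a 30 min room-temperature reagent step, with DMSO as baseline.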

Assay [9] can be described thus: CCTE_Mundy_HCI_hNP1_CellTiter: CCTE's Cell Titer-Glo 2 Assay in human neuroprogenitor cells for Viability, Mundy Lab (AID 2284241; active = hit-call score of the fitted dose curve at least 0.9, where 1 is the maximum). The gist of the method: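 Measures ATP content in human neural progenitors derived from WA09 embryonic cells. Read-out at 26.5 hours after dosing, with DMSO serving as the negative control and baseline.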
(In ATP-based viability assays light output follows the ATP content of the culture.)

Read-out in assay [10]: Interleukin 17F (IL17F), IL17F (gene 112744)
The assay can be described thus: BSK_BT_xIL17F: BioMAP Diversity Plus: BT Assay for Interleukin 17F (IL17F) Biomarker Activity (AID 2284243). The following applies: primary human B cells with PBMC. The gist of the method:
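Measures secreted IL-17F from a human B cell plus PBMC co-culture at 24 h post-dose by Luminex xMAP, with DMSO defining baseline activity.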

Read-out in assay [11]: Actin alpha 1 (ACTA1), ACTA1 (gene 58)
As to the kind of experiment: BSK_MyoF_ACTA1: BioMAP Diversity Plus: MyoF Assay for Actin alpha 1 (ACTA1) Biomarker Activity (AID 2284244). The following applies: primary human lung fibroblasts. The gist of the method:
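MyoF fibroblast system (human lung); a-SMA quantified via ELISA at 24 h; DMSO-normalised, gain-of-signal endpoint.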

Read-out in assay [12]: Interleukin 2 (IL2), IL2 (gene 3558)
The assay can be described thus: BSK_BT_xIL2: BioMAP Diversity Plus: BT Assay for Interleukin 2 (IL2) Biomarker Activity (AID 2284245). To be noted: primary human B cells with PBMC. The gist of the method: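 Co-cultures of primary human B cells and PBMC are treated with chemical and sampled at 24 h. IL-2 secretion is quantified by Luminex xMAP, with DMSO-treated wells as baseline.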

Read-out in assay [13]: Collagen IV, COL4A1 (gene 1282)
As to the kind of experiment: BSK_MyoF_CollagenIV: BioMAP Diversity Plus: MyoF Assay for Collagen IV Biomarker Activity (AID 2284247). The following applies: primary human lung fibroblasts. The method, boiled down: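 Lung fibroblasts (human primary) treated with chemicals were assayed after 24 h for Collagen IV using an ELISA, with DMSO serving as negative control and baseline for a positive-direction fit.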

Read-out in assay [14]: Monokine induced gamma interferon (MIG), CXCL9 (gene 4283)
As to the kind of experiment: BSK_KF3CT_MIG: BioMAP Diversity Plus: KF3CT Assay for Monokine induced gamma interferon (MIG) Biomarker Activity (AID 2284248). To be noted: primary human keratinocytes with fibroblasts. The gist of the method:
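The assay uses a co-culture of human keratinocytes and foreskin fibroblasts. Measurement occurs 24 hours after dosing, with MIG detected by ELISA and the DMSO control as baseline.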

Read-out in assay [15]: Vascular cell adhesion molecule 1 (VCAM1), VCAM1 (gene 7412)
The assay can be described thus: BSK_BF4T_VCAM1: BioMAP Diversity Plus: BF4T Assay for Vascular cell adhesion molecule 1 (VCAM1) Biomarker Activity (AID 2284249). To be noted: primary human bronchial epithelial cells with fibroblasts. The method, boiled down: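 Cell-surface VCAM-1 quantified by ELISA after 24 h chemical exposure of human bronchial epithelial/dermal fibroblast co-cultures, with SRB staining in parallel wells for cytotoxicity; DMSO baseline, positive-direction fitting.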

Read-out in assay [16]: Vascular cell adhesion molecule 1 (VCAM1), VCAM1 (gene 7412)
As to the kind of experiment: BSK_MyoF_VCAM1: BioMAP Diversity Plus: MyoF Assay for Vascular cell adhesion molecule 1 (VCAM1) Biomarker Activity (AID 2284231). The following applies: primary human lung fibroblasts. The gist of the method:
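Steps: fibroblasts from human lung exposed to compound; biomarker quantified by ELISA at 24 h; values analysed for upward change over the DMSO baseline.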

Read-out in assay [17]: Basic fibroblast growth factor (bFGF), FGF2 (gene 2247)
The assay can be described thus: BSK_MyoF_bFGF: BioMAP Diversity Plus: MyoF Assay for Basic fibroblast growth factor (bFGF) Biomarker Activity (AID 2284246). To be noted: primary human lung fibroblasts. The method, boiled down:
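Fibroblasts from human lung, 24 h dosing. bFGF by ELISA; gain of signal over DMSO.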

Read-out in assay [18]: Interleukin 17A (IL17A), IL17A (gene 3605)
As to the kind of experiment: BSK_BT_xIL17A: BioMAP Diversity Plus: BT Assay for Interleukin 17A (IL17A) Biomarker Activity (AID 2284229). The following applies: primary human B cells with PBMC. The method, boiled down:
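Chemicals were added to a human B cell and PBMC co-culture. After 24 h, secreted IL-17A was measured with Luminex xMAP. Curves were fitted in the positive direction, with DMSO wells as baseline.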

Values joined by “and” are separate entries in the source; they are usually repeats but may differ in a detail not shown here. Identical values can stand only once. Results filed as inconclusive are left out. Some structures have more than one record in an assay (separate samples or runs), and their calls can disagree. Active and inactive are the calls of the source. The calls were made as follows, unless noted: active = hit-call score of the fitted dose curve at least 0.9, where 1 is the maximum; inactive = score below 0.9.

Sequence of Tumor necrosis factor (Homo sapiens) (P01375 whole entry, looked up): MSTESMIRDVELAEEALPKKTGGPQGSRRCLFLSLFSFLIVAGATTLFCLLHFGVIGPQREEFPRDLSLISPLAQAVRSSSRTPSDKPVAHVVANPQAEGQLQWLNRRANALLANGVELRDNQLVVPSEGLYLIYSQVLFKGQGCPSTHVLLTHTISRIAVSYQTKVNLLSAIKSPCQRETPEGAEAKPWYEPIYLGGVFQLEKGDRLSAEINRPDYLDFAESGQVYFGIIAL

`O=C(O)C(F)(F)C(F)(F)C(F)(F)OC(F)(C(F)(F)F)C(F)(F)F`: the outcome in assay [1], in assay [2], in assay [3], in [4], in assay [5] and in [6] was inactive. For the same molecule, the result in assay [7], in assay [8], in assay [9], in assay [10], in [11] and in [12] was inactive. The outcome in assay [13], in [14] and in assay [15] was inactive.
The term AC50 denotes the midpoint of the concentration-response curve, whichever way the signal moves. `Cc1cc(C)c(O)c(C(C)(C)C)c1`: the result in assay [1], in assay [2], in [3], in assay [4], in assay [5] and in assay [10] was inactive. The result in assay [12] was inactive. The AC50 in assay [16] was 34.2 µM (active); in assay [6], 30.6 µM (active); in assay [7] it was 30.5 µM (active); in [11], 29.8 µM (active); in assay [17] it was 36.8 µM (active); in assay [13] it was 32.4 µM (active).
As to `CC(C)(C)c1cc(CCC(=O)NCCCCCCNC(=O)CCc2cc(C(C)(C)C)c(O)c(C(C)(C)C)c2)cc(C(C)(C)C)c1O`, the result in assay [1], in [3], in [4], in assay [18], in [5] and in [6] was inactive. In addition, the outcome in assay [7], in assay [11] and in assay [13] was inactive. The AC50 is 1.98 µM (active) in assay [2], 5.33 µM (active) in assay [10] and 1.36 µM (active) in [12].
With `Cc1cnccn1`, the result in [1], in [3], in assay [4], in [5], in assay [6] and in [7] was inactive. The outcome in assay [10], in assay [11], in assay [12], in [17] and in assay [13] was inactive. The AC50 in [2] was 5.22 µM (active).
Regarding `CN(C(=O)C(F)(F)C(F)(F)C(F)(F)F)[Si](C)(C)C`, the result in assay [1], in [2], in assay [3], in assay [4], in assay [5] and in [6] was inactive. Also, the result in [7], in assay [10], in assay [11], in assay [12], in [13] and in assay [14] was inactive. Besides, in [15], the result was inactive.
In the case of `C[Si](Cl)(Cl)CCC(F)(F)C(F)(F)C(F)(F)C(F)(F)C(F)(F)C(F)(F)F`, the result in assay [1], in assay [2], in assay [3], in assay [4], in [5] and in assay [6] was inactive. Moreover, the outcome in assay [7], in assay [10], in assay [11], in [12], in assay [13] and in assay [14] was inactive. The result in [15] was inactive. In assay [5], the AC50 was 3.33 µM (active).
Take `CCN(CC)c1ccc2c(c1)Oc1cc(N(CC)CC)ccc1C21OC(=O)c2ccccc21`: the AC50 in [1] was 6.15 µM (active); in assay [2], 6.43 µM (active); in assay [3] it was 6.1 µM (active); in assay [4], 10 µM (active). Besides, the result in assay [5], in assay [6], in [7], in assay [10], in assay [11] and in [12] was inactive. Moreover, the result in [13] was inactive.
Take `CCN=C1C=CC(=C(c2ccc(N(CC)CC)cc2)c2ccc(N(CC)CC)cc2)c2ccccc21`: in assay [14], the AC50 is 2.63 µM (active) and 2.31 µM (active).
